Test results published in the supplement of paper PMC5499739.
In all, about 16,000 sequences were measured (“Z-score”: median about -0.37, highest 2% from about 3.2 on). This excerpt belongs to a sample that is enriched for the highest values.

System: RBM10 RRM1-ZnF (GST-tagged construct)
Assay: RNAcompete 7-mer binding Z-score; higher = stronger binding preference
Outline: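 In 1 ml Hepes pH 7.8 buffer with KCl, NaCl, glycerol, DTT, BSA and glutathione Sepharose beads, GST-tagged RBM10 constructs (20 pmol) were incubated for 30 min at 4°C with 1.5 nmol of a designed pool of 241 399 RNAs up to 41 nt. Four 2-min washes at 4°C followed, and bound RNA was detected by microarray hybridisation. Heptamer motif enrichment was expressed as a one-sided Z-score across probes containing each motif.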

Row | Sequence | RNAcompete 7-mer binding Z-score
1 | AGAGGGA | 2.09
2 | GAGAGGG | 2.7
3 | AAGCUGG | 0.904
4 | AUGAAGG | 2.96
5 | GGGAGAU | 2.7
6 | GGGAGGC | 2.92
7 | GAAAAGG | 4.26
8 | GUGAGGA | 2.69
9 | AGUAGGU | 1.68
10 | UGGAGUG | 3.08
11 | UAGGGAC | 1.79
12 | AUACUAG | -0.337
13 | GCGUUUG | 0.131
14 | UAGCGGA | 1.13
15 | CCUCGGG | 0.423
16 | AAGGAAU | 2.28
17 | GCUCAAG | -0.386
18 | AUAAAGG | 1.64
19 | CGAGCGG | 3.69
20 | CGUUCUA | -0.811
21 | GUCAGCC | -0.448
22 | AUGGACG | 2.69

Row | Sequence | RNAcompete 7-mer binding Z-score
23 | ACUAGGG | 2.03
24 | GCGGGUU | 2.76
25 | CUCGUGC | -0.789
26 | GUAGACC | 0.00729
27 | GGGAGCG | 3.35
28 | GGGAAAG | 4.79
29 | UGGAUGG | 4.14
30 | UCAUCCG | -0.808
31 | AGAGGGU | 2.22
32 | UAAGGCG | 1.03
33 | CUCACUU | -0.925
34 | UAAGGGG | 3.27
35 | AAUAGGU | 1.37
36 | GUAGAGG | 3.56
37 | GGAUUGG | 3.79
38 | UGUGUGG | 1.89
39 | AAACCAA | -0.548
40 | AUAGAAU | -0.132
41 | CACUCGC | -0.604
42 | GGGGAAU | 3.41
43 | AGAUAAA | 0.0463
44 | CCGGGUG | 1.47

Row | Sequence | RNAcompete 7-mer binding Z-score
45 | CGUAAAG | -0.116
46 | CCAGCAA | -0.617
47 | GUUGAGG | 3.36
48 | UAAGGAA | 1.64
49 | AGGUGUU | 0.988
50 | GUUUUAC | -0.591
51 | UAUAUAA | -0.519
52 | AAAGGGC | 2.62
53 | UAUUGGC | -0.201
54 | GUUUGGG | 3.59
55 | GUACCAG | -0.035
56 | GCUAACA | -0.399
57 | AAGGAAC | 2.26
58 | GUGGGCG | 3
59 | ACAUUGG | 0.553
60 | AAGGAGG | 4.7
61 | CGUCCCG | -0.594
62 | CAGGUAG | 2.32
63 | UUAGAAU | -0.152
64 | GCGUUUA | -0.535
65 | CGAAAGG | 2.19
66 | GUGGGGU | 4.71

Row | Sequence | RNAcompete 7-mer binding Z-score
67 | AGAUGAU | 0.287
68 | AGGGAAG | 4.53
69 | GCUGAAG | 0.699
70 | ACUGCUG | -0.675
71 | GGGGUUG | 3.76
72 | GGGUGCG | 2.96
73 | ACUGGGU | 2.06
74 | CGAAGGG | 2.43
75 | GCGUAGG | 1.78
76 | GGGGGCG | 2.47
77 | UCGUACU | -0.539
78 | AAAUGGG | 4.08
79 | AGCAUUC | -0.694
80 | GGCUCAU | -0.318
81 | UAGGGGA | 3.71
82 | UACUUUC | -0.974
83 | AUGUAAG | 0.397
84 | GAUGGUC | 0.563
85 | UGGGAUG | 3.61
86 | GGGUAGC | 2.73
87 | GGGAAUU | 2.4
88 | CUCAAUC | -0.769

Row | Sequence | RNAcompete 7-mer binding Z-score
89 | CGAACAU | -0.503
90 | AAGGUUG | 3.49
91 | AAUGGGA | 4.35
92 | GAGGGCU | 1.3
93 | AUGGCAU | 0.514
94 | UGGGCGG | 3.38
95 | GAUGGGA | 3.76
96 | AUCGGUG | 0.894
97 | CACCAAU | -0.639
98 | AAACUAG | -0.327
99 | GGAAGGC | 2.63
100 | AGUGGAC | 1.34
101 | CAAGGGU | 2.65
102 | UCGCAAU | -0.545
103 | AAUGGUG | 2.79
104 | AAUUGCC | -0.626
105 | UAAUGGG | 2.84
106 | CCAUGGU | 0.254
107 | AUUUAAG | -0.298
